# Results: PubChem BioAssay (Tox21)
# Values without a mark were called inactive. Inconclusive results are not listed. Entries that show only a call come without a potency. Active and inactive are the calls of the source. Unless noted, calls follow the shape of the full dose curve.
# Legend:
# [1] = Caspase-3/7 induction in HepG2 cells by small molecules, qHTS assay (AID 1346978; active = well fitted curve in the direction sought with a large enough effect in the repeat runs; an effect the other way counts as inactive or inconclusive; also: nearly all actives have a fitted effect of over 15% in size)
# How it was run: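 Caspase-3/7 induction was measured by Caspase-Glo 3/7 luminescence (30 min, room temperature) after a 17 hr compound exposure of wild-type HepG2 cells seeded at 2,000 per well and pre-incubated 5 hr.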
# [2] = molecular target: Acetylcholinesterase (Homo sapiens) (UniProt P22303); assay: Acetylcholinesterase (AChE) small molecule antagonists: colormetric cell-based qHTS assay (AID 1347395); also: nearly all actives have a fitted effect of over 30% in size
# How it was run: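 SH-SY5Y cells, plated overnight at 37 C, were exposed to compounds for 30 min at 37 C and 5% CO2. Acetylthiocholine plus DTNB was then added, and thiocholine from endogenous AChE was quantified colorimetrically after 90 min at 37 C.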
# [3] = molecular target: Acetylcholinesterase (Homo sapiens) (UniProt P22303); assay: Acetylcholinesterase (AChE) small molecule antagonists: enzyme-based qHTS assay (AID 1347397); details: Potency: AChE enzyme activity inhibition; outcome: AChE enzyme activity inhibition; also: nearly all actives have a fitted effect of over 55% in size
# How it was run: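 rhAChE 50 mU/mL (dispensed) + cpd or DMSO, 30 min RT; add DTNB/acetylthiocholine cocktail, 10 min RT; colorimetric thiocholine readout. qHTS, 1536-well format.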
# [4] = molecular target: Acetylcholinesterase (Homo sapiens) (UniProt P22303); assay: Acetylcholinesterase (AChE) small molecule antagonists: fluorescence cell-based qHTS assay (AID 1347398); details: Potency: AChE activity; outcome: AChE activity; also: nearly all actives have a fitted effect of over 50% in size
# How it was run: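 Read-out is Thiolite Green fluorescence at Ex/Em = 490/520 nm, formed by reaction with thiocholine released when cellular AChE in SH-SY5Y cells hydrolyzes acetylthiocholine. Compounds were preincubated 30 min at 37 C before substrate.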
# [5] = molecular target: Acetylcholinesterase (Homo sapiens) (UniProt P22303); assay: Acetylcholinesterase (AChE) small molecule antagonists: enzyme-based qHTS assay with human liver microsomes (AID 1347399); details: Potency: qHTS inhibition; outcome: qHTS inhibition; also: nearly all actives have a fitted effect of over 60% in size
# How it was run: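 Recombinant human AChE (50 mU/mL in the enzyme mix) and human liver microsomes (0.25 mg/mL final) were preincubated with compound and NADPH (0.25 mg/mL final) for 30 min at 37 C. Acetylthiocholine/DTNB was then added; thiocholine was read colorimetrically after 10 min at room temperature.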
# [6] = molecular target: Glucocorticoid receptor (Homo sapiens) (UniProt P04150); assay: qHTS assay to identify small molecule antagonists of the glucocorticoid receptor (GR) signaling pathway (AID 720692; active = well fitted inhibition curve with a large enough effect in the signal ratio in the repeat runs, not every such curve was filed as active; the % refers to the signal ratio; also: potency is read from the fitted curve at half-maximal effect)
# How it was run: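 Inhibition of glucocorticoid signalling is measured in HeLa cells with a GRE-controlled beta-lactamase reporter; cells are co-treated with compound and 5 nM dexamethasone (final) for 18 h before FRET substrate readout.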
# [7] = molecular target: Androgen receptor (Homo sapiens) (UniProt P10275); assay: qHTS assay to identify small molecule antagonists of the androgen receptor (AR) signaling pathway (AID 743035; active = well fitted inhibition curve with a large enough effect in the signal ratio in the repeat runs, not every such curve was filed as active; the % refers to the signal ratio; also: potency is read from the fitted curve at half-maximal effect)
# How it was run: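 Beta-lactamase FRET read (2 h RT incubation with LiveBLAzer B/G) following 16 h of compound plus R1881 treatment of AR-UAS-bla HEK293 cells, which had been pre-incubated 4 h at 37C.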
# [8] = molecular target: Androgen receptor (Homo sapiens) (UniProt P10275); assay: qHTS assay to identify small molecule agonists of the androgen receptor (AR) signaling pathway (AID 743036; active = well fitted activation curve with a large enough effect in the signal ratio in the repeat runs, with a control signal flat, not every such curve was filed as active; the % refers to the signal ratio)
# How it was run: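 HEK293 cells stably carrying a UAS-driven beta-lactamase reporter (GeneBLAzer AR-UAS-bla-GripTite) were plated at 2,000 cells/well, rested 4 h at 37C, then exposed to compounds in DMSO for 16 h. LiveBLAzer B/G FRET substrate was added for 2 h at room temperature; fluorescence read.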
# [9] = molecular target: Androgen receptor (Homo sapiens) (UniProt P10275); assay: qHTS assay to identify small molecule agonists of the androgen receptor (AR) signaling pathway using the MDA cell line (AID 743040; active = well fitted curve in the direction sought with a large enough effect in the repeat runs; an effect the other way counts as inactive or inconclusive; also: nearly all actives have a fitted effect of over 20% in size; also: potency is read from the fitted curve at half-maximal effect)
# How it was run: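 Cells plated, 5 h at 37C/0% CO2; compound or DMSO pinned; 16 h at 37C; ONE-Glo added; luminescence measured after 30 min at room temperature. Reporter line: MDA-kb2 with MMTV-luciferase responsive to AR and GR.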
# [10] = molecular target: Androgen receptor (Homo sapiens) (UniProt P10275); assay: qHTS assay to identify small molecule antagonists of the androgen receptor (AR) signaling pathway using the MDA cell line (AID 743042; active = well fitted curve in the direction sought with a large enough effect in the repeat runs; an effect the other way counts as inactive or inconclusive; also: nearly all actives have a fitted effect of over 55% in size)
# How it was run: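 Antagonist mode: compounds plus R1881 agonist added to MDA-kb2 AR-luc cells, incubated 16 h at 37C. Luciferase reporter luminescence quantified, with multiplexed CellTiter-Fluor readout for cell viability.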
# [11] = molecular target: Nuclear receptor subfamily 1 group I member 2 (Rattus norvegicus) (UniProt Q9R1A7); assay: Rat pregnane X receptor (rPXR) activation by small molecules, qHTS assay (AID 1346983; active = well fitted curve in the direction sought with a large enough effect in the repeat runs; an effect the other way counts as inactive or inconclusive; also: nearly all actives have a fitted effect of over 20% in size); details: rPXR luciferase reporter cells, One-Glo luminescence, 24 h; max activation: hits give high values
# How it was run: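 Luminescent readout (One-Glo luciferase, 30 min room temperature) followed 24 hr compound treatment at 37 C of rPXR cells plated 2,000 per well and preincubated 5hr; qHTS format with compounds delivered in DMSO.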
# [12] = molecular target: Nuclear receptor subfamily 1 group I member 2 (Homo sapiens) (UniProt O75469); assay: CYP3A4 induction through human pregnane X receptor (PXR) by small molecules, qHTS assay (AID 1346984; active = well fitted curve in the direction sought with a large enough effect in the repeat runs; an effect the other way counts as inactive or inconclusive; also: nearly all actives have a fitted effect of over 40% in size)
# How it was run: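 Readings come from a luciferase reporter: DPX-2 cells, which are HepG2 cotransfected with PXR and a CYP3A4-promoter construct, were exposed to test compounds for 24 h at 37C before One-Glo detection.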
# [13] = molecular target: Nuclear receptor subfamily 1 group I member 2 (Homo sapiens) (UniProt O75469); assay: Human pregnane X receptor (PXR) activation by small molecules, qHTS assay (AID 1346985; active = well fitted curve in the direction sought with a large enough effect in the repeat runs; an effect the other way counts as inactive or inconclusive; also: nearly all actives have a fitted effect of over 40% in size)
# How it was run: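 DPX-2 cells (HepG2 co-transfected with a PXR response element and a CYP3A4-promoter luciferase construct) were seeded at 2,000 per well, rested 5 hr at 37C, then exposed to DMSO-dissolved compounds for 24 hr. Activation was read as luciferase luminescence.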
# [14] = qHTS assay for small molecule activators of the heat shock response signaling pathway (AID 743210; active = well fitted activation curve with a large enough effect in the signal ratio in the repeat runs, with a control signal flat, not every such curve was filed as active; the % refers to the signal ratio;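 also: HeLa cells with beta-lactamase reporter driven by heat shock elements; series mostly up to about 63 µM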)
# How it was run: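 HeLa HSE-bla cells, overnight plating; cpd in DMSO 5 h, 37 C; LiveBLAzer B/G FRET substrate 2.5 h RT; fluorescence intensity read.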
# [15] = molecular target: Peroxisome proliferator-activated receptor delta (Homo sapiens) (UniProt Q03181); assay: qHTS assay to identify small molecule agonists of the peroxisome proliferator-activated receptor delta (PPARd) signaling pathway (AID 743212)
# How it was run: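 HEK293H PPARd-bla cells; 5 h preincubation 37 C/5% CO2; compound (DMSO) 37 C; LiveBLAzer B/G FRET substrate 2 h RT; fluorescence intensity.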
# [16] = molecular target: Androgen receptor (Homo sapiens) (UniProt P10275); assay: qHTS assay to identify small molecule agonists of the androgen receptor (AR) signaling pathway in the presence of an antagonist (AID 1259381); also: nearly all actives have a fitted effect of over 15% in size
# How it was run: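 Test compounds at 15 concentrations were incubated for 16hr with MDA-kb2 reporter cells in presence of 3.0uM nilutamide (final). Signal: ONE-Glo luciferase luminescence.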
# Nuclear receptor subfamily 1 group I member 2 (Rattus norvegicus), sequence (Q9R1A7 whole entry, looked up): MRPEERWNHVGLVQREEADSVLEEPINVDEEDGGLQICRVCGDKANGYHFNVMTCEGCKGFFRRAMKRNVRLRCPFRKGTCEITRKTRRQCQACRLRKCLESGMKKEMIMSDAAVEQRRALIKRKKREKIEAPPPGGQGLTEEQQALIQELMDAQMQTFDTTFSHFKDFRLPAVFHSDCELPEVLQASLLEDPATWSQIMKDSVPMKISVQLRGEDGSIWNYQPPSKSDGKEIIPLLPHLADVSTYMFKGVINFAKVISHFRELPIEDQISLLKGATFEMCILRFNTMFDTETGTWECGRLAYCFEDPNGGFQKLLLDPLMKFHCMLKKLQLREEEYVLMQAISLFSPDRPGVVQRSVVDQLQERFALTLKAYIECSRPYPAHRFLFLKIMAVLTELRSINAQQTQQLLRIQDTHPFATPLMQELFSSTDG
# Androgen receptor (Homo sapiens), sequence (P10275 whole entry, looked up): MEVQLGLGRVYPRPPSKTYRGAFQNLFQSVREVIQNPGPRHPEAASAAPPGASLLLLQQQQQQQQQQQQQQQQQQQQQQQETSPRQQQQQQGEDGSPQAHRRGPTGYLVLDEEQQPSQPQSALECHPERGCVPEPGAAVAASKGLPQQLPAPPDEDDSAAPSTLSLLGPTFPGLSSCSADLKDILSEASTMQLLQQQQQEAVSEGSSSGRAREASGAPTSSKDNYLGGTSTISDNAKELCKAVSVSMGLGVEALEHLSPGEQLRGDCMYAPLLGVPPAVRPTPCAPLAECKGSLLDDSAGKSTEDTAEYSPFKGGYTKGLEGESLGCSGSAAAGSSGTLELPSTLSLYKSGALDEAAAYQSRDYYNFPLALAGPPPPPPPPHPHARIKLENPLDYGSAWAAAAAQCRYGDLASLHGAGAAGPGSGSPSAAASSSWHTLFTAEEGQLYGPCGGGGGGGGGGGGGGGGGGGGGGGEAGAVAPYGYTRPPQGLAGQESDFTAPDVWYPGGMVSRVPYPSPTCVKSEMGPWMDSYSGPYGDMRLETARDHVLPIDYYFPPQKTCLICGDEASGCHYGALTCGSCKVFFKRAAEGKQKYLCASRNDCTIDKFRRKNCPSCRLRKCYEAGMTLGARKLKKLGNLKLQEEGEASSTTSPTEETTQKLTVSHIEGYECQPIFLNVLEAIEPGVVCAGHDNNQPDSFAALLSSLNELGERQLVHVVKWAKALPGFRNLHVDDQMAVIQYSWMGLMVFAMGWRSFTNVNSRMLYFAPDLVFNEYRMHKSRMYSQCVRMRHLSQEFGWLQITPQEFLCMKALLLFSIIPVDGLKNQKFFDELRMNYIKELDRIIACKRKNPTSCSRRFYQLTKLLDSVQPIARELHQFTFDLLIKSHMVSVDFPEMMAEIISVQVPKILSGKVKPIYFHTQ
# Glucocorticoid receptor (Homo sapiens), sequence (P04150 whole entry, looked up): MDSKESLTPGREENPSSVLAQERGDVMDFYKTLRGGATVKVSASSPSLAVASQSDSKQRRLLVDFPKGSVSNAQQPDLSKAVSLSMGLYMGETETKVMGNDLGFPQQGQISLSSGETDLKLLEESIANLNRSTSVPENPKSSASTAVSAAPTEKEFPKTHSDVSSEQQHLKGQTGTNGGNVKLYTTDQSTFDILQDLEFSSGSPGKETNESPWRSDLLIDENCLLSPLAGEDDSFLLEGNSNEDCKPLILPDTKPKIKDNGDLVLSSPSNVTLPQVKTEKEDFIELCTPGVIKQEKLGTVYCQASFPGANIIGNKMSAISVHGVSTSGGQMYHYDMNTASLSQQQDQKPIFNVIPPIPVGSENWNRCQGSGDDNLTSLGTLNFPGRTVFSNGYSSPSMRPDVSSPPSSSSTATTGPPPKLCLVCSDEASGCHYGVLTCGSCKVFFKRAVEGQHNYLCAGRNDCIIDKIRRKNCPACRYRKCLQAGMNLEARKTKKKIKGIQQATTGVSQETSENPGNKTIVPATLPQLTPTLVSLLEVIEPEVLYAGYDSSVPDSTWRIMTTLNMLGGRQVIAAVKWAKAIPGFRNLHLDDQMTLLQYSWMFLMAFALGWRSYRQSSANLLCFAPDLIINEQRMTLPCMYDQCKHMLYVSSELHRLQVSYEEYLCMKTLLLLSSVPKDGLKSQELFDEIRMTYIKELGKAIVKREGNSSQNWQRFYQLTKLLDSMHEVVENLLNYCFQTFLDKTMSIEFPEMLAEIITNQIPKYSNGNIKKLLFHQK
# Acetylcholinesterase (Homo sapiens), sequence (P22303 whole entry, looked up): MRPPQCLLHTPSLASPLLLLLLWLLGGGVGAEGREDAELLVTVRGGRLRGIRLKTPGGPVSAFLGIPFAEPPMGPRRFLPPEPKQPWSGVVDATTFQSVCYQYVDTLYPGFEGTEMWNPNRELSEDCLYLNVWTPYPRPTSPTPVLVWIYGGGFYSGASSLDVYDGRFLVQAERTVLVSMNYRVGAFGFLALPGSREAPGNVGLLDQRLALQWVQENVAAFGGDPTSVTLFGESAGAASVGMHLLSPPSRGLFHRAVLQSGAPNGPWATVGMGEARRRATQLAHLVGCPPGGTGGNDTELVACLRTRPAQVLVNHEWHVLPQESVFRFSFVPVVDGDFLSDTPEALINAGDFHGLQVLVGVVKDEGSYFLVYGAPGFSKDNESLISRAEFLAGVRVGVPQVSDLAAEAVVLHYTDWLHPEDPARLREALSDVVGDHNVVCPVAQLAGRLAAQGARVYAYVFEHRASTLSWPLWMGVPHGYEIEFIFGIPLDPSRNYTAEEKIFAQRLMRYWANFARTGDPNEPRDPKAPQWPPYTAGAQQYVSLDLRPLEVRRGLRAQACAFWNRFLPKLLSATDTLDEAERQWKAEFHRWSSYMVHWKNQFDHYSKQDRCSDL
# Peroxisome proliferator-activated receptor delta (Homo sapiens), sequence (Q03181 whole entry, looked up): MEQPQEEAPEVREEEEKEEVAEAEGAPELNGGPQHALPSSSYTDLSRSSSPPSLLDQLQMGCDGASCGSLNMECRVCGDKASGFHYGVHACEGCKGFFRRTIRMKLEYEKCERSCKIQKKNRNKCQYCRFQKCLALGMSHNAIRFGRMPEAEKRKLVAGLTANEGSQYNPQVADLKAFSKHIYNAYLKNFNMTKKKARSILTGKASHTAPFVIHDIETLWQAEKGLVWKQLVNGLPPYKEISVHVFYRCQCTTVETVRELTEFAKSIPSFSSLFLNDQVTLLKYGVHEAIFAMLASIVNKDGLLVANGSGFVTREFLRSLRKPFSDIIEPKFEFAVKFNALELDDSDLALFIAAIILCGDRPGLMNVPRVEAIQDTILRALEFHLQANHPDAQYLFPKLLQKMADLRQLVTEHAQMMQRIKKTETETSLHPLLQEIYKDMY
compound,measurement,setting,value
COc1ccc(C)cc1N,Potency,[1],inactive
same,Potency,[2],inactive
same,Potency,[3],inactive
same,Potency,[4],inactive
same,Potency,[5],inactive
CN1[C@@H]2CC[C@H]1CC(OC(=O)C(CO)c1ccccc1)C2 (stereo not given in full),Potency,[1],inactive
Cc1nnc2n1-c1sc(Br)cc1C(c1ccccc1Cl)=NC2,Potency,[6],10.7 µM (active)
same,Potency,[7],8.49 µM (active)
same,Potency,[8],inactive
same,Potency,[9],inactive
same,Potency,[10],inactive
Cc1c(N)cccc1N,Potency,[1],inactive
same,Potency,[2],inactive
same,Potency,[3],inactive
same,Potency,[4],inactive
same,Potency,[5],inactive
Clc1ccc(Cl)c(Cl)c1Cl,Potency,[1],inactive
same,Potency,[2],inactive
same,Potency,[3],inactive
same,Potency,[4],inactive
same,Potency,[5],inactive
O=C(Cl)c1cccc(C(=O)Cl)c1,Potency,[1],inactive
same,Potency,[2],inactive
same,Potency,[3],inactive
same,Potency,[4],inactive
same,Potency,[5],inactive
[S]=[Sb](=[S])[S][Sb](=[S])=[S],Potency,[6],inactive
same,max activation,[11],-0.774%
same,Potency,[12],inactive
same,Potency,[13],inactive
CCOC(=O)C1(c2ccccc2)CCCN(C)CC1 (stereo not given),Potency,[6],inactive
Brc1ccc(Oc2ccc(Br)cc2)cc1,Potency,[14],inactive
same,Potency,[1],inactive
same,Potency,[2],inactive
same,Potency,[3],inactive
same,Potency,[4],inactive
same,Potency,[5],inactive
C=CCOc1c(Br)cc(C(C)(C)c2cc(Br)c(OCC=C)c(Br)c2)cc1Br,Potency,[6],inactive
same,outcome,[15],inactive
same,Potency,[1],inactive
same,Potency,[2],inactive
same,Potency,[3],inactive
same,Potency,[4],inactive
same,Potency,[5],inactive
CCN(CC)/[N+]([O-])=N/O,Potency,[6],inactive
COc1cc([C@@H]2c3cc4c(cc3[C@H](O)[C@H]3COC(=O)[C@H]23)OCO4)cc(OC)c1OC,Potency,[1],inactive
same,Potency,[2],inactive
same,Potency,[3],inactive
same,Potency,[4],inactive
same,Potency,[5],inactive
CCNCC(O)c1cccc(O)c1 (stereo not given),Potency,[6],inactive
same,max activation,[11],1.03%
same,Potency,[12],inactive
same,Potency,[13],inactive
Cc1ccc(C)cc1,Potency,[1],inactive
same,Potency,[2],inactive
same,Potency,[3],inactive
same,Potency,[4],inactive
same,Potency,[5],inactive
CN[C@@]1(c2ccccc2Cl)CCCCC1=O,Potency,[6],inactive
CC1(C)C(C=C(Cl)Cl)C1C(=O)OCc1cccc(Oc2ccccc2)c1 (stereo not given),Potency,[1],inactive
same,Potency,[2],inactive
same,Potency,[3],inactive
same,Potency,[4],inactive
same,Potency,[5],inactive
Clc1cc(Cl)c(Cl)cc1Cl,Potency,[1],inactive
same,Potency,[2],inactive
same,Potency,[3],inactive
same,Potency,[4],inactive
same,Potency,[5],inactive
COc1cc(C[C@H](C)N)c(OC)cc1C,Potency,[6],inactive
CN1CC[C@@]23CCCC[C@@H]2[C@@H]1Cc1ccc(O)cc13,Potency,[8],inactive
same,Potency,[9],26.6 µM (active)
same,Potency,[10],inactive
O=P1(N(CCCl)CCCl)NC(OO)CCO1 (stereo not given),Potency,[6],inactive
CC(=O)OC(C)=O,Potency,[14],inactive
same,Potency,[1],inactive
same,Potency,[2],inactive
same,Potency,[3],inactive
same,Potency,[4],inactive
same,Potency,[5],inactive
CC(=O)OC1CN2CCC1CC2 (stereo not given),Potency,[6],inactive
same,max activation,[11],-0.436%
same,Potency,[12],inactive
same,Potency,[13],inactive
c1ccc(-c2ccccc2-c2ccccc2)cc1,Potency,[16],inactive
same,Potency,[2],inactive
same,Potency,[3],inactive
same,Potency,[4],inactive
same,Potency,[5],inactive
